The sample as a whole holds a higher share of hits than the screen did.
KDM5B inhibitor – inhibitors of human KDM5B histone demethylase; Q9UGL1; Potency, µM (series often up to 57.7 µM), usual class: inhibitors; actives 2.6% (n = 220,000); KDM5B demethylase, FDH-coupled NADH fluorescence (FDH is formaldehyde dehydrogenase); active = well fitted inhibition curve with a large enough effect; also: 0% is about no effect; nearly all actives have a fitted effect of over 70% in size
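Compound dilutions met 200 nM (final) KDM5BΔAP for 10 min at room temperature before substrate addition. The substrate mix held 12.5 µM H3K4me3 with cofactors 25 µM α-ketoglutarate and 50 µM Fe²⁺. NADH signal gain over 30 min defined activity.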
Numbers without * were called inactive; i = inactive. Potency is read from the fitted curve at half-maximal effect.

SMILES | KDM5B inhibitor
O=C1COc2ccc(-c3ccccc3)nc2CN1Cc1ccccc1F | i
O=C(Nc1nn(-c2cccc(F)c2)c2cccc(N3CCOC3=O)c12)C1CCC1 | 28.2µM*
O=C(O)c1csc(-c2cnccn2)n1 | i
Cc1noc(C)c1-c1cc2cc(CO)oc2c(NC2CCOCC2)n1 | 35.5µM*
CC(C)CC(NC(N)=O)C(=O)Nc1ccc(C(C)(C)C)cc1 (centres undefined) | i
COCc1cn(C[C@H]2C[C@@H](NS(C)(=O)=O)[C@H](O)[C@@H]2O)nn1 | i
O=C(CCn1cnc2ccccc2c1=O)N1CCCC(Nc2ccccc2)C1 (centres undefined) | i
CC(C)c1nc2nccc(-c3ccsc3)n2n1 | 25.1µM*
Cc1ccc(S(=O)(=O)N(Cc2cccnc2)C2CC2)cc1F | i
COc1ccc(-c2onc(C)c2C(=O)NCc2cccs2)cc1 | i
CC(C)NC(=S)NCCc1ccc(Cl)cc1Cl | i
CCCOc1ccc(CCNC(=O)C2NCCc3[nH]cnc32)cc1OC (centres undefined) | i
CC(=O)Nc1cccc(-c2nc(-c3c(C)noc3C)cc3c2cc(C)n3CCN(C)C)c1 | i
Cc1ccccc1NC(=O)c1ccc2c(Cl)c3c(nc2c1)CCCC3 | i
CN(Cc1ccc(-c2ccccc2)cc1)C(=O)Cc1ccc(F)cc1 | i
CCCc1ccc(-c2nc(C3CCOC3)no2)cc1 (centres undefined) | i
Cc1nc2ncccn2c1C(=O)N[C@H]1[C@H]2CCO[C@H]2[C@@H]1N(C)C | 31.6µM*
COc1cccc(C(=O)NC2CCCCC2)c1 | i
O=C(N/N=C/c1ccc(Cl)cc1)C1CC1 | i
O=C(NCc1ccc(F)cc1)c1nc(-c2ccc(F)cc2)c2cnccn12 | 35.5µM*
O=C(Nc1ccc(Cl)cc1)c1nc2c(o1)CCN(Cc1cc(F)ccc1F)CC2 | 31.6µM*
Cc1cccc(-c2nnn3c2nc(NCCC(C)C)c2ccccc23)c1 | i
CCCCCCCOc1ccc(C(=O)O)cc1 | i
CCC(C)NC(=O)N(C)C1CCN(c2ccc(Cl)cc2)CC1 (centres undefined) | i
Cc1ccc(-c2cc3c(nc2-c2ccccc2)nc(C(=O)NCCN(C)C)n3C)cc1 | i
SMILES | KDM5B inhibitor
COCCNC(=O)[C@@H]1C[C@@H](O)CN1C1CCN(C(=O)Cc2ccccc2)CC1 | i
CN(CC(=O)Nc1cc(C(F)(F)F)cc(C(F)(F)F)c1)C1CCCCC1 | i
COc1cccc(NC(=O)C(c2ccc(Cl)cc2)C(C)C)c1 (centres undefined) | i
CCc1nc2c(c(-c3ccc(Cl)cc3)n1)CCN(Cc1cccn1C)CC2 | i
CN(C)C[C@@H]1CN(S(C)(=O)=O)C[C@H]1NC(=O)c1ccc(F)c(F)c1 | i
CN(C)CCNC(=O)CN1N=C(c2ccccc2)CCC1=O | i
COC(=O)C1=C(N)OC2=C(C(=O)CC(c3ccccc3)C2)C1c1ccc(C)cc1 (centres undefined) | i
COC(=O)C1=C(C)N(c2ccc3c(c2)OCO3)C(=O)NC1c1cc(Br)ccc1OC (centres undefined) | i
C[C@]1(O)CCN(C(=O)c2ccc(-c3cnco3)cc2)C[C@@H]1O | i
O=C(c1ccc(F)cc1)N1CCC(Cc2nc(-c3ccccc3)no2)CC1 | i
CCCCc1nc(C)cc(NCCn2ccc3[nH]c(=O)c(C#N)cc3c2=O)n1 | i
CC1CS(=O)(=O)N(c2ccc(S(=O)(=O)NCc3ccc(Cl)cc3)cc2)C1=O (centres undefined) | i
O=C1CC(c2ccccc2)N(C(=O)C2CC2)CCCN(C(=O)c2ccco2)CCN1 (centres undefined) | i
Cc1noc(-c2cc(Br)cc(Br)c2O)n1 | i
N#Cc1cccc(NC(=O)C2CCN(S(=O)(=O)c3ccc4c(c3)CCCN4C(=O)C3CCC3)CC2)c1 | i
O=C(NC1CCCN(c2cc(-c3ccccc3)[nH]n2)C1)c1cccc(F)c1 (centres undefined) | i
CCCC1(C(=O)O)CCCN(S(=O)(=O)c2ccsc2C(=O)O)C1 (centres undefined) | i
Cc1c(CN2CCCC(CNC(=O)c3cccc4ccccc34)C2)[nH]c2ccccc12 (centres undefined) | i
CC(C)NC(=O)NC1CCCc2c1cnn2-c1ccc(F)cc1F (centres undefined) | i
CCc1nc(-c2c3n(c(=O)n(Cc4cc(=O)n5ccccc5n4)c2=O)CCCC3)no1 | 22.4µM*
CN(C)CCNC(=O)c1cc(-c2ccccn2)nc2ccccc12 | i
O=C(Nc1ccc(Cl)cc1N1CCOCC1)C1CC1 | i
CC[N+](CC)(CC)CCCOC(=O)C1(c2ccccc2)CCCC1 | i
C1CCC(c2nc(CCOCC3CCOCC3)no2)NC1 (centres undefined) | 31.6µM*
Cc1ccc(CN2CCC(Oc3ccc(C(=O)NCc4ccccn4)cc3)CC2)o1 | i
SMILES | KDM5B inhibitor
COc1ccc(NC(C)=O)cc1NC(=O)CNC(c1ccc(F)cc1)c1cccs1 (centres undefined) | i
O=C(c1ccoc1)N1CCC(Nc2cccnc2)C1 (centres undefined) | 12.6µM*
CC(C)CNC(=O)C1(CCO)CCN(Cc2ccccc2)C1 (centres undefined) | i
O=C(N[C@H]1CCN2C(=O)c3cc(-c4ccc(F)cc4F)ccc3NC(=O)[C@H]12)c1cccc(F)c1 | i
CN(Cc1ccc(C(N)=O)cc1)Cc1cccs1 | i
CCCc1nc(CN(CC)C(=O)c2ccc(NC(=O)C3CCC3)cc2)no1 | i
COc1ccc(Nc2cc(C)nc3nc(-c4ccccc4C)nn23)c(OC)c1 | i
O=C(NC1CCN(c2cc(-c3ccc(F)cc3)[nH]n2)CC1)c1cccc2[nH]ccc12 | 31.6µM*
O=C(CN1CCN(C(=O)c2cc(-c3ccccc3)n[nH]2)CC1)N1CCCCC1 | i
O=C(c1cnc2c(O)cccn2c1=O)N1CCC2(CC1)OCCCC2O (centres undefined) | 31.6µM*
CCCCCC/C=N/NC(=O)Cc1cccc2ccccc12 | i
CC(C(=O)N(C)C1CCCCC1)N(C)CC(=O)Nc1ccc(Cl)cc1 (centres undefined) | i
Cc1ccccc1CN1CCC(CN(Cc2cccnc2)C(=O)C2CC=CCC2)CC1 (centres undefined) | i
CN(C)C(=O)c1ccc(Cl)cc1NS(=O)(=O)c1cccc(F)c1 | i
CCN1CCN(CCNC(=O)C2CCN(C(=O)N3CC4CC(C3)[C@H]3CCCC(=O)N3C4)CC2)CC1 (some centres undefined) | i
COc1cccc(CC(=O)N2CCC3(CC2)OC(=O)N(Cc2csc(C)n2)C3(C)c2ccccc2)c1 (centres undefined) | i
